# DUX4 inh = blocks DUX4-driven transcriptional activation; AID 1224904; activity change, negative = inhibition, % (test concentration not listed); 37,000 tested, 0.8% active; 293T-iDUX4 ZSCAN4-Gaussia luciferase reporter, 24 h; hits give low values;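 active means mean inhibition of at least 10% in the main channel, exceeding the control channel by a set limit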
# Numbers stand for hits; i = inactive; ! = repeats disagree. Only a selection was taken, and hits are over-represented in it overall.
SMILES,DUX4 inh
C[C@@H]1CN([C@H](C)CO)C(=O)c2ccccc2-c2ccccc2CO[C@@H]1CN(C)Cc1ccc(C(=O)O)cc1,i
O=C(NC1CCC1)[C@H]1[C@H](CO)[C@H]2Cn3c(ccc(-c4ccncc4)c3=O)[C@H]2N1CCc1ccccc1,i
O=C(CC(F)(F)F)N1C[C@@H]2[C@H](c3ccccc31)[C@H](CO)N2C(=O)Cc1ccccc1,i
CN(C)C(=O)c1ccc(-c2ccc(C3[C@@H]4CN(Cc5ccc6c(c5)OCO6)C[C@H]3N4)cc2)cc1 (stereo partly drawn),-30!
O=C(C[C@H]1C=C[C@H](NC(=O)c2cccc(F)c2)[C@H](CO)O1)Nc1nccs1,i
COc1cccc(S(=O)(=O)N2CCCCN3[C@@H](CO)[C@H](c4ccc(-c5cccnc5)cc4)[C@@H]3C2)c1,i
O=S(=O)(c1cccs1)N1CCCCN2[C@H](CO)[C@@H](c3ccc(Br)cc3)[C@H]2C1,i
COc1ccc(S(=O)(=O)Nc2ccc3c(c2)C(=O)N([C@@H](C)CO)C[C@H](C)[C@@H](CN(C)C(=O)Nc2c(C)noc2C)OCCCC[C@H](C)O3)cc1,i
C(=C\c1ccc(C2[C@@H]3CN(Cc4cccnc4)C[C@H]2N3)cc1)/c1ccccc1 (stereo partly drawn),-45!
O=C(c1ccccn1)N1CC[C@H]2[C@H](CO)Nc3ccc(-c4ccccc4)cc3[C@H]21,i
C(=C\c1ccc(C2[C@H]3CNC[C@@H]2N3Cc2cncnc2)cc1)/c1ccccc1 (stereo partly drawn),i
O=C(Cc1ccncc1)NCC[C@H]1CC[C@H](NC(=O)Nc2cccc(F)c2)[C@@H](CO)O1,i
CCCNC(=O)N1CC2(CCN(C)CC2)c2c(n(C)c3cc(OC)ccc23)[C@@H]1CO,i
O=C([C@H]1[C@H](CO)[C@H]2Cn3c(ccc(-c4ccc(F)cc4)c3=O)[C@H]2N1Cc1cocn1)N1CCOCC1,i
C[C@@H](NC(=O)C[C@H]1CC[C@H](NC(=O)Cc2ccccn2)[C@H](CO)O1)c1ccccc1,i
Cc1cccc(S(=O)(=O)N2C[C@@H]3N[C@H](C2)C3c2ccc(-c3ccccc3C)cc2)c1 (stereo partly drawn),-72.6!
O=C(C1CCCC1)N1CC2(C1)[C@H](c1ccccc1)[C@@H](CO)N2Cc1ccccc1F,-45
O=S(=O)(c1cccs1)N1CCCCN2[C@H](C1)[C@H](c1ccc(Br)cc1)[C@@H]2CO,i
COc1ccc(S(=O)(=O)N(C)C[C@@H]2Oc3c(NC(=O)C4CCOCC4)cccc3C(=O)N([C@H](C)CO)C[C@H]2C)cc1,i
COc1cccc(-c2ccc([C@@H]3[C@H]4CN(C(=O)CN5CCOCC5)CC(=O)N4[C@H]3CO)cc2)c1,i
CCC(=O)N1[C@H](CO)[C@@H](c2ccccc2)C12CN(C(=O)CN1CCOCC1)C2,i
COc1cccc(S(=O)(=O)N2C[C@@H]3N[C@H](C2)C3c2ccc(-c3ccccc3F)cc2)c1 (stereo partly drawn),-68.6!
COc1ccccc1C#Cc1ccc2c(c1)[C@@H]1NCC[C@@H]1[C@H](CO)N2,-23
COc1ccccc1C(=O)Nc1ccc2c(c1)C(=O)N(C)[C@H]1CC[C@@H](CC(=O)NCCc3ccncc3)O[C@H]1CO2,i
COc1cccc(-c2ccc3n(c2=O)C[C@H]2[C@H](CO)[C@@H](C(=O)NC4CCC4)[C@@H]3N2C)c1,i
SMILES,DUX4 inh
O=C(c1cccnc1)N1CC2(C1)[C@@H](c1ccccc1)[C@@H](CO)N2Cc1ccncc1,i
OC[C@@H]1[C@H](c2ccc(C#Cc3ccccc3F)cc2)[C@@H]2CN(Cc3cncnc3)CCCCN12,i
COc1ccccc1-c1ccc([C@@H]2[C@@H](CO)N(C(=O)C3CC3)C23CN(C(C)=O)C3)cc1,i
O=C(C[C@H]1CC[C@@H]2[C@H](COC[C@H](O)CN2C(=O)c2ccccc2F)O1)NCc1ccc(-c2ccccc2)cc1,i
C[C@H]1CN([C@@H](C)CO)C(=O)c2c(c3ccccc3n2C)-c2ccccc2CO[C@@H]1CN(C)Cc1ccc(-c2ccccc2)cc1,-41
Cc1ccccc1-c1ccc(C2[C@H]3CNC[C@@H]2N3S(=O)(=O)c2cccc(F)c2)cc1 (stereo partly drawn),i
C[C@@H]1CN([C@H](C)CO)C(=O)CCCn2nncc2CO[C@H]1CN(C)Cc1ccc(C(=O)Nc2ccccc2N)cc1,-22
COCC(=O)N1CC2(C1)[C@H](c1ccccc1)[C@H](CO)N2Cc1ccccc1OC,i
COc1ccc2c3c([nH]c2c1)[C@H](CO)N(C(=O)c1ccccc1)CC31CN(C(=O)CC2CC2)C1,i
CNC[C@H]1OCCCC[C@H](C)Oc2ccc(NC(=O)Cc3ccccc3)cc2C(=O)N([C@H](C)CO)C[C@@H]1C,i
CO[C@@H]1CN(C)C(=O)c2cc(NS(C)(=O)=O)ccc2OC[C@H](C)N(Cc2cocn2)C[C@H]1C,i
CCCNC(=O)N[C@@H]1CC[C@@H](CC(=O)NC2CCC2)O[C@H]1CO,i
COc1ccc2c3c(n(C)c2c1)[C@@H](CO)N(C)CC31CCN(CC2CC2)CC1,i
COCC(=O)N1CC2(C1)CN(C(=O)Cc1ccccc1)[C@@H](CO)c1c2c2ccc(OC)cc2n1C,i
CO[C@H]1CN(C)C(=O)c2ccc(NC(C)=O)cc2OC[C@H](C)N(Cc2cccnc2)C[C@H]1C,i
CC(=O)N1[C@@H]2Cn3c(cccc3=O)[C@H]1[C@@H](C(=O)NCC1CCCCC1)[C@@H]2CO,i
CO[C@H]1CN(C)C(=O)c2ccc(NC(=O)CC(F)(F)F)cc2OC[C@H](C)N(C(=O)c2ccccc2F)C[C@H]1C,i
COc1ccc2c3c([nH]c2c1)[C@@H](CO)N(C(=O)c1ccncc1)CC31CCN(C(=O)NC(C)C)CC1,i
O=C(C1CCCC1)N1CC2(C1)[C@@H](c1ccccc1)[C@@H](CO)N2Cc1ccc(Cl)cc1,i
C[C@H](CO)N1C[C@H](C)[C@@H](CN(C)Cc2ccncc2)OCc2ccccc2-c2c(n(C)c3ccccc23)C1=O,i
COc1cccc(-c2ccc3n(c2=O)C[C@@H]2[C@@H](CO)[C@H](C(=O)NC4CCC4)N[C@H]32)c1,i
COc1ccc2c3c(n(C)c2c1)[C@@H](CO)N(S(C)(=O)=O)CC31CCN(CC2CCCCC2)CC1,-20.7
CC=Cc1ccc2n(c1=O)C[C@H]1[C@H](CO)[C@@H](C(=O)N3CCc4ccccc4C3)N(C(=O)C3CC3)[C@@H]21 (mixture of isomers),i
O=C(O)C[C@H]1C[C@@H]2c3cc(NC(=O)NC4CCCC4)ccc3O[C@@H]2[C@@H](CO)O1,i
O=C(c1ccc(F)cc1)N1CC[C@@H]2[C@H](CO)Nc3ccc(C#Cc4ccccc4F)cc3[C@@H]21,-30
COc1ccccc1CN1CC2(C1)[C@@H](c1ccccc1)[C@@H](CO)N2Cc1ccccc1,-54.8
C[C@H](CO)N1C[C@H](C)[C@H](CN(C)Cc2cccc3c2OCCCO3)OCc2cn(nn2)CCCC1=O,i
CCCNC(=O)N1[C@H](CO)[C@H]2c3ccccc3N(C(=O)Nc3cccc(F)c3)C[C@H]21,i
O=C(Nc1cccc(F)c1)N1CC(=O)N2[C@H](CO)[C@@H](c3ccc(C#CCC4CCCC4)cc3)[C@@H]2C1,i
C/C=C/c1ccc(C2[C@H]3CNC[C@@H]2N3Cc2ccc3c(c2)OCO3)cc1 (stereo partly drawn),i

# Compound activity from PubChem BioAssay.
